PMC4552634, “A New Set of Chemical Starting Points with Plasmodium falciparum Transmission-Blocking Potential for Antimalarial Drug Discovery” (PLoS ONE, 2015)
Like-named read-outs stand apart in the source and are kept apart here. Hit rate of the full screen: of about 13,000 compounds, about 3,200 (25%) showed an effect of 50% or more. This is one part of the list.

Tested on: P. falciparum stage V gametocytes
Parameters: BacTiter-Glo ATP luminescence viability of purified stage V gametocytes in 384-well plates, per cent inhibition versus DMSO
Details: 48 h, 5 µM, inhibitor

SMILES	% Inhibition	% Inhibition (% Inhibition)
Cn1nccc1C(=O)NCCNCc1cccc(-c2ccc(-c3nc4cc(C(F)(F)F)ccc4[nH]3)s2)c1.O=C(O)C(F)(F)F [TCMDC-133010]	8.568%	
O=S(=O)(Nc1ccc(-c2ccc(CN3CCCC3)cc2)cc1)c1cccc2cccnc12 [TCMDC-136475]	27.58%	
O=C(CC1NC(=O)c2ccccc21)Nc1ccc(-c2ccc(-c3nc4ccc(C(F)(F)F)cc4[nH]3)cc2)cc1 (centres unmarked) [TCMDC-137095]	71.74%	
COc1ccc(-c2cc(-c3nc4ccc(CN)cc4[nH]3)c(=O)n(C)c2)cc1OC [TCMDC-135048]	18.44%	
N=c1n(CCN2CCCC2)c2ccccc2n1CC(O)c1ccc(Cl)c(Cl)c1 (centres unmarked) [TCMDC-124063]	70.46%	
O=S(=O)(c1c(Cl)cc(Cl)cc1Cl)N1CCCCC(c2ccc(F)c(F)c2)=N1 [TCMDC-135420]	-45.8%	
COCCN1CCN(Cc2ccc(-c3cccc(-c4nc5ccccc5[nH]4)c3)cc2)CC1 [TCMDC-132559]	86.66%	
COC(=O)/C=C/c1ccc(CC(C)NCC(O)c2cccc(C(F)(F)F)c2)cc1 (centres unmarked) [TCMDC-131503]		-2.875%
CN1CCC[C@H]1COc1ccc(CN2CC[C@H](NC(=O)c3ccc(Cl)c(Cl)c3)C2)c2ccccc12 [TCMDC-140270]	22.59%	
O=C(CCc1cnc[nH]1)Nc1cccc(-c2ccc(-c3nc4ccc(F)cc4[nH]3)cc2)c1 [TCMDC-132154]	23.15%	
COc1ccc(C(=O)N2CCN(c3ccc([N+](=O)[O-])c(NC4CC4)c3)CC2)cc1Br [TCMDC-123659]	105.4%	
Cc1cccc2[nH]c(-c3cccc(-c4ccc(CNCc5ccccc5)cc4)c3)nc12 [TCMDC-132710]	64.93%	
CC(=O)c1nccc(C)c1N [TCMDC-139307]	-14.24%	
COc1ccc(-c2nonc2NC(=O)c2cccc(Cl)c2)cc1OC [TCMDC-125401]	22.75%	
Cc1nc(N)nc(N)c1-c1ccc(Cl)c(Cl)c1 [TCMDC-123931]	6.997%	
CN1CCc2cc(CN3CC4(C)CC3CC(C)(C)C4)c(O)cc2C(c2ccccc2)C1 (centres unmarked) [TCMDC-131903]	-50.67%	
Fc1ccc(NC(=S)NN=Cc2ccccn2)cc1 [TCMDC-125521]	108.6%	
COc1cccc(OC2CCN(C(=O)c3ccc(-c4ccc(N5CCCC5=O)cc4C)cc3)CC2)c1 [TCMDC-136524]	29.3%	
O=C1C[C@@H]([S+]([O-])Cc2nccs2)N1CCOCCCCCCc1ccc(Cl)cc1 (some centres unmarked) [TCMDC-139269]	27.24%	
Cc1cccn2c(=O)c3cc(C(=O)NCCc4ccccc4)c(=N)n(CCCOC(C)C)c3nc12 [TCMDC-125410]	68.18%	
Cc1ccc2c(Cl)c(C(=O)N3CC(C)OC(C)C3)sc2c1 (stereo not drawn) [TCMDC-125624]	35.35%	
COC(=O)c1cccc(CNCc2cccc(-c3ccc(-c4nc5cccc(C)c5[nH]4)s3)c2)c1.O=C(O)C(F)(F)F [TCMDC-132956]	-38.48%	

SMILES	% Inhibition	% Inhibition (% Inhibition)
Cc1cc(NN=CC=Cc2ccccc2)c2ccccc2n1 [TCMDC-142074]	-83.64%	
O=C(Nc1cccc([N+](=O)[O-])c1)Nc1cccc(C(F)(F)F)c1 [TCMDC-123674]	-87.02%	
Cc1[nH]c(C)c(-c2ccc(OCc3ccccc3C(F)(F)F)nc2)c(=O)c1Br [TCMDC-135796]	65.1%	
COc1ccc2nccc(NC(=O)N3CCC(NCc4cc5ccccc5[nH]4)CC3)c2n1 [TCMDC-140671]	-10.57%	
CCC(C)(C)c1ccc(N2C(N)=NC(N)=NC2(C)C)cc1 [TCMDC-137919]	8.342%	
COc1ccc2c(=O)c3ccc(OC)cc3[nH]c2c1 [TCMDC-132054]	37.12%	
CN(c1cc(NC(=O)c2ccc(F)cc2)ccn1)C1CCN(Cc2cccc(C#N)c2)CC1 [TCMDC-134975]	15.95%	
O=C(Nc1cccc(-c2cccc(-c3nc4ccccc4[nH]3)c2)c1)c1ccoc1 [TCMDC-136840]	9.278%	
CC1CN(c2ncc(-c3ccc(CNC4Cc5ccccc5C4)cc3)cn2)CC(C)N1 (centres unmarked) [TCMDC-133769]	77.63%	
COc1ccc(C2=C(Nc3ccc4oc5ccccc5c4c3)c3ccccc3C2=O)cc1 [TCMDC-125672]	2.294%	
N#Cc1ccc(NC2(C(=O)N3CCN(c4cccc(Cl)c4)CC3)CC2)c2ccccc12 [TCMDC-136618]	-25.2%	
COc1cccc(OC)c1-c1ccccc1NC(=O)N1CCCc2cc(C)ccc21 [TCMDC-136199]	-20.26%	
Cc1ccc(C2(C)CC(C)(C)N(C(=O)COc3ccc4ccccc4c3)c3ccccc32)cc1 (stereo not drawn) [TCMDC-124089]	-65.04%	
O=c1cc(NCCCNCc2scc(I)c2I)[nH]c2ccccc12 [TCMDC-140908]	-12.68%	
COc1ccc(-c2cccc(NC(=O)c3ccc(Cl)cc3)c2)cc1CN1CCNCC1 [TCMDC-132601]	95.75%	
Clc1ccc2c(NCCCCCCCCNc3ccnc4cc(Cl)ccc34)ccnc2c1 [TCMDC-137733]	25.46%	
O=[N+]([O-])c1cccc(Nc2nccc(-c3cnn4ncccc34)n2)c1 [TCMDC-138697]	-28.72%	
O=C(Cc1ccccc1)NC1CCN(c2ccnc3cc(Cl)ccc23)C1 (centres unmarked) [TCMDC-133663]	-4.28%	
CS(=O)(=O)Nc1ccc2[nH]cc(C3CCN(CC4CCC(NC(=O)/C=C/c5ccc(Cl)c(Cl)c5)CC4)CC3)c2c1 (stereo not drawn) [TCMDC-139641]	-16.95%	
COc1ccc(-c2ncnc(C(F)(F)F)c2-c2ccc(Cl)cc2)c(O)c1 [TCMDC-123728]	11.32%	
CCOC(=O)c1cn(CC)c2cc(N3CCCCCC3)c(F)cc2c1=O [TCMDC-124160]	58.45%	
O=S(=O)(NCCN1CCCC1)c1cccc(-c2ccc(CNC3Cc4ccccc4C3)cc2)c1 [TCMDC-132241]	96.68%	
